# In PubChem BioAssay:
# Several values for one entry are separate records, joined by “and”; a condition that tells them apart may be missing. Equal values may be shown once. Inconclusive results are not listed. Activity calls are given as the source filed them. Unless noted, the rule behind the calls is not given here.
# How the values were obtained:
# [1] = test system: Neuropilin-2 / VEGF-C interaction (human); test: inhibitors of NRP2–VEGF-C binding, biochemical, microplate binding format, z-score (AID 743281); conditions: microplate NRP2/VEGF-C binding assay; stronger effect = lower value
# [2] = growth inhibition of DIPG glioma cells, dose response, cell-based, SU-DIPG-XVII, MIPE5.0, CellTiter-Glo, qHTS (AID 1347060; cut-off not given, nearly all actives have AC50 up to about 26 µM;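 for AC50: cells exposed to compound for 48 hours before viability readout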); conditions: SU-DIPG-XVII viability, CellTiter-Glo ATP luminescence
# [3] = growth inhibition of DIPG glioma cells, dose response, cell-based, JHH-DIPG-1, MIPE4.0, CellTiter-Glo, qHTS (AID 1347062; cut-off not given, nearly all actives have AC50 up to about 27 µM;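 for AC50: cells exposed to compound for two days before readout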); conditions: JHH-DIPG-1 viability, CellTiter-Glo ATP luminescence
# [4] = growth inhibition of DIPG glioma cells, dose response, cell-based, SU-DIPG-IV, MIPE4.0, CellTiter-Glo, qHTS (AID 1347063; cut-off not given, nearly all actives have AC50 up to about 30 µM;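 note: compound exposure lasted 48 hours before the viability readout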); conditions: SU-DIPG-IV viability, CellTiter-Glo ATP luminescence
# [5] = SU-DIPG-VI glioma cell viability, MIPE4.0 library, CellTiter-Glo luminescence, qHTS (AID 1347066; cut-off not given, nearly all actives have AC50 up to about 30 µM;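 note: cells exposed to compound for 48 hours before readout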); conditions: CellTiter-Glo ATP luminescence
# [6] = SU-DIPG-XXV glioma cell viability, MIPE5.0 library, qHTS (AID 1347068; cut-off not given, nearly all actives have IC50 up to about 30 µM)
# [7] = LFS_MB_P medulloblastoma growth inhibition, cell-based, chromothripsis tumors, cisplatin or BGB combos (AID 1671449; in the data active = inhibition above about 80%;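 note: cells exposed for 96 hours; 0% = vehicle DMSO and 100% = killing by high DMSO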); conditions: LFS_MB_P medulloblastoma cells
# [8] = HDN33 neuroblastoma growth inhibition, cell-based, chromothripsis tumors, cisplatin or BGB combos (AID 1671450; in the data active = inhibition above about 80%;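 note: cells exposed to compound for four days; 0% = vehicle DMSO and 100% = cell killing by high DMSO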); conditions: HDN33 neuroblastoma cells, stronger effect = higher value
# [9] = ICB984 medulloblastoma cell growth inhibition, synergistic combos for chromothripsis tumors, cisplatin or BGB combos (AID 1671451); conditions: ICB984 medulloblastoma cells, drug combinations, stronger effect = higher value;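 note: cells exposed for 96 hours before readout; 0% = vehicle DMSO and 100% = killing by high DMSO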
# [10] = HTB85 osteosarcoma cell growth inhibition, synergistic combos for chromothripsis tumors, BGB or cisplatin IC20 combos (AID 1671453; in the data active = inhibition above about 80%;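 note: cells exposed for 96 hours before readout; 0% = vehicle DMSO and 100% = high DMSO killing control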); conditions: HTB85 osteosarcoma cells, drug combinations, stronger effect = higher value
# [11] = JHH-DIPG-1 glioma cell viability, MIPE5.0 library, CellTiter-Glo luminescence, qHTS (AID 1347067; cut-off not given, nearly all actives have AC50 up to about 26 µM;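 note: cells exposed to compound for 48 hours before readout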); conditions: JHH-DIPG-1 glioma viability, CellTiter-Glo ATP luminescence
# [12] = molecular target: ATP-dependent translocase ABCB1 (Homo sapiens) (UniProt P08183); test: MDR1 (ABCB1) efflux transporter inhibition, cell-based (AID 377; in the data active = fluorescence slope change above about 50%); conditions: MDR1-expressing cells, fluorescent substrate accumulation slope; stronger effect = higher value; concentration not given here
# [13] = reducers of polyQ inclusions in PC12 cells, cell-based, NGF-treated PC12, GFPQ80 (AID 1614); conditions: PC12 NGF-treated GFP-polyQ80 inclusion reduction;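 note: lower means fewer inclusions and 0 means no inclusions at all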
# [14] = growth inhibition of DIPG glioma cells, dose response, cell-based, SU-DIPG-XIII, MIPE5.0, CellTiter-Glo, qHTS (AID 1347064; cut-off not given, nearly all actives have AC50 up to about 23 µM;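 for AC50: cells exposed to compound for 48 hours before the viability read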); conditions: SU-DIPG-XIII viability, CellTiter-Glo ATP luminescence
# [15] = viability loss in pontine glioma line – cell-based, SU-DIPG-XXV, MIPE5.0, CellTiter-Glo, qHTS, dose response (AID 1347065; cut-off not given, nearly all actives have AC50 up to about 26 µM;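 note: cells exposed to compound for 48 hours before ATP readout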); conditions: CellTiter-Glo ATP luminescence
# [16] = circadian clock period modulators, cell-based, LOPAC library, luminescence reporter (AID 2774); conditions: circadian reporter cells, at 7 µM, actives lie on both sides;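 note: values are relative to mean of DMSO wells on each plate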
# [17] = Cy5 fluorescence quenching or enhancement artefacts, artefact control for HCV NS3 helicase inhibitor project, biochemical, LOPAC1280 (AID 687037); conditions: Cy5-DNA-NS3h complex fluorescence interference counterscreen
# [18] = phospholipid biosynthesis inhibitors in animal cells, primary screen, cell-based, LOPAC library, screen 4 (AID 1347384); conditions: phospholipid biosynthesis inhibition screen, at 10 µM
# [19] = at 0.5 µM, stronger effect = higher value
# [20] = measured here: combination with BGB IC20, at 0.005 µM
# [21] = measured here: combination with BGB IC40, at 0.005 µM
# [22] = measured here: combination with BGB IC40, at 0.05 µM
# [23] = measured here: combination with cisplatin, at 0.5 µM, stronger effect = higher value
# [24] = measured here: combination with cisplatin, at 5 µM, stronger effect = higher value
# [25] = measured here: with BGB IC20 combination, at 0.5 µM
# [26] = measured here: with cisplatin IC20 combination, at 0.5 µM
# [27] = measured here: 5 uM single agent, at 5 µM
# [28] = measured here: with BGB IC20, at 0.5 µM
# [29] = measured here: with BGB IC20, at 5 µM
# [30] = measured here: with cisplatin IC20, at 0.5 µM
# [31] = measured here: with cisplatin IC20, at 5 µM
# Sequence of ATP-dependent translocase ABCB1 (Homo sapiens) (P08183 whole entry, looked up): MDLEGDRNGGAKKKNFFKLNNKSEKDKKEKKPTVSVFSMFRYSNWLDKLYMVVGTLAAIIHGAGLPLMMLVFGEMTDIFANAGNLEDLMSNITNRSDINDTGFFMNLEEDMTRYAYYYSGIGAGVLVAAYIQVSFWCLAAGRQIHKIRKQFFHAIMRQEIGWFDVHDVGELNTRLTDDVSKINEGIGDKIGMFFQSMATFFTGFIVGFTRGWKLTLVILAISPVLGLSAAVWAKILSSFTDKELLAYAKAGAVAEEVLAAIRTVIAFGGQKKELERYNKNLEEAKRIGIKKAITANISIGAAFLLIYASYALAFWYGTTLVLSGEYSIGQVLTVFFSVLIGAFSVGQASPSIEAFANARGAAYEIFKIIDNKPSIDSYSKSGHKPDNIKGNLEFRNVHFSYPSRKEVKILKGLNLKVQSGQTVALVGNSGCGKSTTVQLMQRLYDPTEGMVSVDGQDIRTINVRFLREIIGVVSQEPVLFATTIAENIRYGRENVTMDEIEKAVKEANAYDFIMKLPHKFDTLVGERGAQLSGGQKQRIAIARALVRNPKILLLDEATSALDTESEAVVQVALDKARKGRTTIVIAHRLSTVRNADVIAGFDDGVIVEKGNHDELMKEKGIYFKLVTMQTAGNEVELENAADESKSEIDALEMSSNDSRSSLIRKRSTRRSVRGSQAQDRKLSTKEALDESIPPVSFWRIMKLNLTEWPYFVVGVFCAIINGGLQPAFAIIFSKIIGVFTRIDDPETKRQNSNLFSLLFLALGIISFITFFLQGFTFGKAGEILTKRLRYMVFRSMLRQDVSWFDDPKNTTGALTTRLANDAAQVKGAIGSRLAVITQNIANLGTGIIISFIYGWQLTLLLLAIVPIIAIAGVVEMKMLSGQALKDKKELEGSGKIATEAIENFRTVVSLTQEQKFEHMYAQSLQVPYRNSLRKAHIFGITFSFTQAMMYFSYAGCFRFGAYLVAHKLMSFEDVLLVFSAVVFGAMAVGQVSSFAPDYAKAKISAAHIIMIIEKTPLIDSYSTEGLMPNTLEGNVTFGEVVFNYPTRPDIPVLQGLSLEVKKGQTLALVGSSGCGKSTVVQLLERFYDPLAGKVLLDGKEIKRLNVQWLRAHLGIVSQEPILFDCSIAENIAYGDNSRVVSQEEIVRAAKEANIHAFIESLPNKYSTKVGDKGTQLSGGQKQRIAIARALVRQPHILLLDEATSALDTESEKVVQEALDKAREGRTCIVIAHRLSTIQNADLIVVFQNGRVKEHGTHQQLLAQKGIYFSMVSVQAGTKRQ
smiles,measurement,setting,value
CCn1cc(C(=O)O)c(=O)c2cc(F)c(N3CCN(C)CC3)cc21,z-score,[1],-1.05 (inactive)
same,outcome,[2],inactive
same,outcome,[3],inactive
same,outcome,[4],inactive
same,outcome,[5],inactive
same,outcome,[6],inactive
same,inhibition,[7]; [19],-3.22% (inactive) and -29% (inactive)
same,inhibition,[7]; [20],13.2% and 24%
same,inhibition,[7]; [21],-32.6% and 8.85%
same,inhibition,[7]; [22],12.2% and 6.61%
same,inhibition,[7]; [23],-21.7% and -50.8%
same,inhibition,[7]; [24],-2.03% and -14%
same,inhibition,"[8]; BGB combo, at 5 µM",-18.6% and 9.99%
same,inhibition,[8]; at 0.5 µM,-25.3% (inactive) and 3.48% (inactive)
same,inhibition,"[8]; cisplatin combo, at 5 µM",-42% and 24.3%
same,inhibition,[8]; [25],-16.6% and 0.157%
same,inhibition,[8]; [26],-28.5% and 3.55%
same,inhibition,"[8]; single agent, at 5 µM",-19.9% and 6.42%
same,inhibition,"[9]; BGB IC20 combo, at 0.005 µM",-18.1% and 6.69%
same,inhibition,"[9]; BGB IC40 combo, at 0.005 µM",-42.4% and -0.345%
same,inhibition,"[9]; BGB IC40 combo, at 0.05 µM",-41% and 23.4%
same,inhibition,[9]; at 0.5 µM,-41.8% (inactive) and -20.7% (inactive)
same,inhibition,"[9]; cisplatin combo, at 0.05 µM",-41% and 21.2%
same,inhibition,"[9]; cisplatin combo, at 0.5 µM",-53.3% and -24%
same,inhibition,"[9]; cisplatin combo, at 5 µM",-34.1% and -14.2%
same,inhibition,[9]; [27],-3.29% and -1.89%
same,inhibition,[10]; at 0.5 µM,-24.6% (inactive) and 0.8% (inactive)
same,inhibition,[10]; [28],-39.2% and 13.3%
same,inhibition,[10]; [29],-22.1% and 10.1%
same,inhibition,[10]; [30],-19.7% and -20.6%
same,inhibition,[10]; [31],-28.4% and -20.4%
same,inhibition,"[10]; single agent, at 5 µM",-27.1% and 2.1%
Cc1ncc([N+](=O)[O-])n1CC(C)O (stereo not drawn),z-score,[1],0.376 (inactive)
same,outcome,[2],inactive
same,outcome,[3],inactive
same,outcome,[4],inactive
same,outcome,[5],inactive
same,outcome,[11],inactive
same,outcome,[6],inactive
O=S(=O)(O)CCS,fluorescence slope change,[12],5.5% (inactive)
same,inclusion score,[13],2
same,outcome,[2],inactive
same,outcome,[3],inactive
same,outcome,[4],inactive
same,outcome,[14],inactive
same,outcome,[15],inactive
same,outcome,[5],inactive
same,outcome,[11],inactive
same,outcome,[6],inactive
Cn1cnc([N+](=O)[O-])c1Sc1ncnc2nc[nH]c12,fluorescence slope change,[12],53.6% (active)
same,inclusion score,[13],2
same,period change,[16],0.485 h (inactive)
same,fluorescence ratio (interference),[17],1 (inactive)
same,outcome,[4],inactive
same,AC50,[15],6.61 µM (active)
same,outcome,[18],inactive
same,inhibition,[7]; [19],-24.5% (inactive) and -18.6% (inactive)
same,inhibition,[7]; [20],-29.8% and -1.49%
same,inhibition,[7]; [21],-7.88% and -5.24%
same,inhibition,[7]; [22],-1.05% and 8.34%
same,inhibition,[7]; [23],-41.8% and -13.7%
same,inhibition,[7]; [24],-15% and -14.9%
same,inhibition,"[8]; BGB combo, at 5 µM",27% and -4.71%
same,inhibition,[8]; at 0.5 µM,9.11% (inactive) and 3.47% (inactive)
same,inhibition,"[8]; cisplatin combo, at 5 µM",18.8% and 16.9%
same,inhibition,[8]; [25],3.66% and -16.5%
same,inhibition,[8]; [26],5.32% and -7.32%
same,inhibition,"[8]; single agent, at 5 µM",55.4% and 48.5%
same,inhibition,"[9]; BGB IC20 combo, at 0.005 µM",-7.33% and 0.138%
same,inhibition,"[9]; BGB IC40 combo, at 0.005 µM",-44% and -68.5%
same,inhibition,"[9]; BGB IC40 combo, at 0.05 µM",-15.3% and -11.2%
same,inhibition,[9]; at 0.5 µM,-19.6% (inactive) and -22.9% (inactive)
same,inhibition,"[9]; cisplatin combo, at 0.05 µM",-15.3% and -15.6%
same,inhibition,"[9]; cisplatin combo, at 0.5 µM",-29.3% and -25.2%
same,inhibition,"[9]; cisplatin combo, at 5 µM",-23% and 1.4%
same,inhibition,[9]; [27],-20.7% and -15.2%
same,inhibition,[10]; at 0.5 µM,-24.4% (inactive) and -11% (inactive)
same,inhibition,[10]; [28],-62.4% and -24%
same,inhibition,[10]; [29],-10.9% and -18.4%
same,inhibition,[10]; [30],-12.7% and 1.06%
same,inhibition,[10]; [31],8.32% and 19.5%
same,inhibition,"[10]; single agent, at 5 µM",11% and -0.274%
OCCN1CCN(CCCN2c3ccccc3Sc3ccc(C(F)(F)F)cc32)CC1,fluorescence slope change,[12],91.3% (active)
same,period change,[16],0.01 h (inactive)
same,fluorescence ratio (interference),[17],0.9 (inactive)
same,z-score,[1],0.247 (inactive)
same,AC50,[2],10.5 µM (active)
same,AC50,[4],18.7 µM (active)
same,AC50,[14],9.34 µM (active)
same,AC50,[15],7.42 µM (active)
same,AC50,[11],3.72 µM (active)
same,outcome,[18],inactive
CN1CCCC(n2nc(Cc3ccc(Cl)cc3)c3ccccc3c2=O)CC1 (stereo not drawn),z-score,[1],0.519 (inactive)
same,AC50,[3],2.35 µM (active)
same,AC50,[4],6.62 µM (active)
CN(C)CCCN1c2ccccc2Sc2ccc(Cl)cc21,period change,[16],-0.035 h (inactive)
same,fluorescence ratio (interference),[17],1 (inactive)
same,outcome,[18],inactive
CCCNC(=O)NS(=O)(=O)c1ccc(Cl)cc1,fluorescence slope change,[12],6.6% (inactive)
same,inclusion score,[13],2
same,period change,[16],0.055 h (inactive)
same,fluorescence ratio (interference),[17],1 (inactive)
same,outcome,[18],inactive
c1ccc2c(c1)CCCC2C1=NCCN1 (stereo not drawn),fluorescence slope change,[12],13.8% (inactive)
same,inclusion score,[13],2
same,period change,[16],-0.02 h (inactive)
same,fluorescence ratio (interference),[17],1 (inactive)
same,outcome,[18],inactive
CN(C)CCCN1c2ccccc2CCc2ccccc21,period change,[16],0.07 h (inactive)
same,fluorescence ratio (interference),[17],1 (inactive)
same,outcome,[18],inactive
CCCCC1=NC2(CCCC2)C(=O)N1Cc1ccc(-c2ccccc2-c2nn[nH]n2)cc1,z-score,[1],0.146 (inactive)
O=C(CCCN1CC=C(n2c(=O)[nH]c3ccccc32)CC1)c1ccc(F)cc1,fluorescence slope change,[12],53.4% (active)
same,z-score,[1],0.0538 (inactive)
C[C@H](CS)C(=O)N1CCC[C@H]1C(=O)O,inclusion score,[13],2
same,period change,[16],0.01 h (inactive)
same,fluorescence ratio (interference),[17],1 (inactive)
same,outcome,[18],inactive
CCOC(=O)[C@H](CCc1ccccc1)N[C@@H](C)C(=O)N1Cc2ccccc2C[C@H]1C(=O)O,inclusion score,[13],2.5
CN(C)CCC=C1c2ccccc2CCc2ccccc21,period change,[16],0.175 h (inactive)
same,fluorescence ratio (interference),[17],0.9 (inactive)
same,outcome,[18],inactive
OC(CCN1CCCCC1)(c1ccccc1)C1CCCCC1 (stereo not drawn),fluorescence slope change,[12],66% (active)
same,period change,[16],0 h (inactive)
same,fluorescence ratio (interference),[17],1 (inactive)
same,outcome,[18],inactive
CCN(CC)CCOC(=O)C1(C2CCCCC2)CCCCC1,period change,[16],0.005 h (inactive)
same,fluorescence ratio (interference),[17],1 (inactive)
same,outcome,[18],inactive
CCCNC(C)C(=O)Nc1ccccc1C (stereo not drawn),inclusion score,[13],2
same,period change,[16],-0.13 h (inactive)
same,fluorescence ratio (interference),[17],1 (inactive)
same,outcome,[18],inactive
